Among the data in PubChem BioAssay (EPA / NIEHS) are outcome and AC50 values, retold here.

Calls of active or inactive are those of the source. How the source made its calls: active means hit-call score of the fitted dose curve at least 0.9, where 1 is the maximum; inactive means score below 0.9.

Read-out in this assay: BCL2L11 (gene 10018)
Briefly: LTEA_HepaRG_BCL2L11: Life Technologies and Expression Analysis (LTEA) Assay for Bcl-2 (BCL2L11) gene using HepaRG (AID 2283473). Conditions: mRNA level, 48 h; actives raise or lower the signal. Here is the method:
LTEA_HepaRG is a cell based, multiplexed-readout assay that uses HepaRG, a human liver cell line, with measurements taken at 48 hours after chemical dosing on a 96-well plate.LTEA_HepaRG_BCL2L11 is one of 102 assay component(s) measured in the LTEA HepaRG cell culture assay. It is a marker of Cell proliferation, survival, death.Data from the assay component LTEA_HepaRG_BCL2L11 was analyzed into 1 endpoint. This assay endpoint, LTEA_HepaRG_BCL2L11, was analyzed with bidirectional fitting relative to DMSO as the negative control and baseline of activity. Using a type of inducible reporter, measures of mRNA induction for gain or loss-of-signal activity can be used to understand regulation of transcription factor activity. To generalize the intended target to other relatable targets, this assay endpoint is annotated to the cell cycle intended target family, where the subfamily is Cell proliferation, survival, death.
A total of 1060 chemcials from the ToxCast library were tested in eight-point concentration-response experiments. Cell culture and cytotoxicity assays were conducted at Thermo Fisher Scientific's Custom Services facility (Madison, WI). A single lot of human HepaRG cells (Thermo Fisher Scientific, Frederick, MD) was used for the cell culture experiments. 96-well format collagen type I coated plates of human HepaRG cells were prepared using established methods. Briefly, cryopreserved HepaRG cells were thawed, plated at a density of approximately 100,000 cells/well in HepaRG Thaw, Plate, and General Purpose media (HPRG770, Thermo Fisher Scientific), and incubated for 48 hours. 0.5% DMSO was selected as vehicle control to balance the requisite need of DMSO in HepaRG cultures to maintain differentiation (for example, baseline metabolism, proportions of hepatocytes vs. cholangiocytes), while enabling further hepatic receptor pathway activation (for example, PXR and CAR) in response to chemical exposure. 48 hours after plating, the culture medium was replaced with HepaRG Serum-Free Incudtion Media. Cells were exposed to each test chemical in duplicate and maintained in CO2 incubators for another 48 hours. Chemical plates were thawed to room temperature and 200x concentrations of treatment groups were prepared. 8-point conentration-reponse curves were made with the highest exposure at 100 uM, followed by half-log dilutions, all in 0.5% DMSO. Each test plate contained variouse controls, induction positive controls (1mM phenobarbital), cytotoxicity positive controls ([…] aflatoxin B1), vehicle controls (0.5% DMSO), and total lysis controls (0.5% DMSO). Cell morphology images were taken using an Essen IncuCyte FLR automated microscope, with six 96-well plates imaged in about 24 minutes. Images were captured and exported and JPEG files. Spent culture media was transfered to black-well plates for the LDH assay, and remaining media was sorted at -80 C for later use. Cells were treated with RLT buffer and frozen until shipped for gene expression analysis. Total RNA was isolated from the cell suspension in 75 uL of Buffer RLT (Qiagen, Germantown, MD 20874) by Quintiles/Expression Analysis (Durham, NC) using a custom isolation procedure. Total RNA from each plate well was transferred to a preamplification plate. Fluidigm's 96.96 Dynamic ArrayTM (Fluidigm, Amsterdam, the Netherlands) technology was used for gene expression analyses by quantitative reverse transcription polymerase chain reaction (qRT-PCR, performed by Quintiles/Expression Analysis, Durham, NC)89. Standard TaqManTM Assays (Applied Biosystems/ThermoFisher Scientific, Foster City, CA) were used to assess the expression of 93 genes selected based on their selectivity and sensitivity to important hepatic receptors known to be modulated by environmental chemicals; importance in human hepatocyte functionality; and hepatotoxicity. […]
Regarding `CCOC(=O)c1ccc(C2CCC(NC[C@H](O)COc3ccc(O)c(NS(C)(=O)=O)c3)CC2)cc1` (stereo not given in full), the outcome was inactive.

For the compound `CC(=O)OC[C@H]1O[C@@](COC(C)=O)(O[C@H]2O[C@H](COC(C)=O)[C@@H](OC(C)=O)[C@H](OC(C)=O)[C@H]2OC(C)=O)[C@@H](OC(C)=O)[C@@H]1OC(C)=O`, the compound was called inactive.

In the case of `CC[C@H]1CC[C@H](NCc2cc3c(cc2OC)[C@H]2C[C@H]2C(=O)N3C)[C@H](c2ccccc2)N1`, the AC50 was 31.7 µM (active).

Turning to `On1ccccc1=S`, the compound was classed as inactive.

As to `CCCN(C1CCN(C(=O)C2CCNCC2)CC1)[C@@H]1CCc2ccc(OC)cc2C1`, the outcome was inactive.

As for `CCNc1ccccc1`, the compound was classed as inactive.

As to `CC(C)=CCC/C(C)=C\CO`, the compound was called inactive.

As for `O=C1OC(=O)C2C3C=CC(C3)C12` (stereo not given), the call was inactive.

Take `Cn1c(=O)cc(Oc2ccc(F)cc2F)c2cnc(NCC(C)(C)O)nc21`: the compound was classed as inactive.

`CC1=CC(=O)CC(C)(C)C1`: the result was inactive.

On to `O=C1CCC(N2C(=O)c3ccccc3C2=O)C(=O)N1` (stereo not given), for which the call was inactive.

With `C=CCCCCCCCCC(=O)O`, the call was inactive.

For the compound `CCOc1cccc(-n2cc(C(=O)N3CCN(c4cc(C(=O)O)c5ccccc5c4)CC3)nc2-c2ccc(C)cc2)c1`, the AC50 was 87.8 µM (active).

As for `COCCOc1cc2cc(C(=O)NC3CCN(C(C)C)CC3)n(CC(=O)Nc3ccc(Cl)cn3)c2cn1`, the AC50 was 15.2 µM (active).

As for `CC1(C)C(=O)N(Br)C(=O)N1Br`, the compound was called inactive.

With `Cn1c(=O)c2c(ncn2C)n(C)c1=O`, the call was inactive.

For `CCCC(=O)OCC`, the compound was called inactive.

Take `COc1ccc(/C=C/S(=O)(=O)NC(=O)c2ccc(C)cc2Cl)cc1`: the compound was called inactive.

`C1N2CN3CN1CN(C2)C3`: the result was inactive.

As to `CN(C)c1ccc(N=NS(=O)(=O)O)cc1`, the call was inactive.

As for `Clc1nc(Cl)c(Cl)c(Cl)c1Cl`, the outcome was inactive.

For the compound `O=C(CCCCCCCCc1cccnc1)N1CCC(C=C(c2ccccc2)c2ccccc2)CC1`, the AC50 is 27.3 µM (active).

On to `O=c1[nH]c2ccc(S(=O)CCN3CCC(Cc4ccc(F)cc4)CC3)cc2o1` (stereo not given), for which the compound was classed as inactive.

As to `CCOC(=O)COc1ccc2c(c1)CC(NCC(O)c1cccc(Cl)c1)CC2` (stereo not given), the compound was classed as inactive.

With `CC(C)CC(C)(O)C#CC(C)(O)CC(C)C` (stereo not given), the compound was classed as inactive.

As for `C1=CCCC=CCCC=CCC1`, the result was inactive.

`CCCCCCCCCCCCc1ccccc1`: the outcome was inactive.

For the compound `O=C1CCCCCN1`, the outcome was inactive.

For `CCOC(=O)CC(CC(=O)OCC)(OC(C)=O)C(=O)OCC`, the compound was classed as inactive.

Turning to `CCC(C)(C)C(=O)O[C@H]1C[C@@H](C)C=C2C=C[C@H](C)[C@H](CC[C@@H]3C[C@@H](O)CC(=O)O3)[C@H]21`, the compound was classed as inactive.

Take `O=C(OC[C@H]1O[C@@H](OC(=O)c2cc(O)c(O)c(OC(=O)c3cc(O)c(O)c(O)c3)c2)[C@H](OC(=O)c2cc(O)c(O)c(OC(=O)c3cc(O)c(O)c(O)c3)c2)[C@@H](OC(=O)c2cc(O)c(O)c(OC(=O)c3cc(O)c(O)c(O)c3)c2)[C@@H]1OC(=O)c1cc(O)c(O)c(OC(=O)c2cc(O)c(O)c(O)c2)c1)c1cc(O)c(O)c(OC(=O)c2cc(O)c(O)c(O)c2)c1`: the AC50 is 15.2 µM (active).

For the compound `Nc1nc2ncc(CNc3ccc(C(=O)N[C@@H](CCC(=O)O)C(=O)O)cc3)nc2c(=O)[nH]1`, the outcome was inactive.

With `CCn1nc(Cc2ccccc2)cc1C1CCN(C[C@H]2C[C@H](N(C)[C@@H](C(=O)O)C(C)C)C[C@@H]2c2cccc(F)c2)CC1`, the compound was called inactive.

For the compound `C[C@](N)(Cc1ccc(O)c(O)c1)C(=O)O`, the outcome was inactive.

As for `CCc1cc(SCc2sc(-c3ccc(C(F)(F)F)cc3)nc2CN2CCN(c3ccc(OC)cc3)CC2)ccc1OCC(=O)O`, the AC50 was 89.4 µM (active).

Take `CC[C@H]1OC(=O)[C@H](C)[C@@H](O[C@H]2C[C@@](C)(OC)[C@@H](O)[C@H](C)O2)[C@H](C)[C@@H](O[C@@H]2O[C@H](C)C[C@H](N(C)C)[C@H]2O)[C@](C)(O)C[C@@H](C)C(=O)[C@H](C)[C@@H](O)[C@]1(C)O`: the result was inactive.

As for `CCCCCCCCCCCCCCCO`, the compound was called inactive.

Turning to `CC(C)=CCCC(C)CCO` (stereo not given), the compound was called inactive.

For the compound `CCCCC(CC)COC(=O)c1ccc(C(=O)OCC(CC)CCCC)cc1` (stereo not given), the outcome was inactive.

Turning to `CC(=O)c1ccc2c(c1)[C@H](NC(=O)c1ccc(F)cc1)[C@@H](O)C(C)(C)O2`, the result was inactive.

The term AC50 denotes the midpoint of the concentration-response curve, whichever way the signal moves.
